In PubChem BioAssay (NCI) one finds growth data, which are given here for 40 compounds.

The panel holds about 83,000 compounds, 20% with a hit somewhere; the sample as a whole holds those more often.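 Cell lines were cultured in 96-well plates, exposed to a single compound concentration, and assessed for percent growth 48 hours later.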 Unmarked numbers belong to inactive results. Active and inactive are the calls of the source. The calls were made as follows: active = growth percent below 10; inactive = the rest.

The test system of the assay is HL-60(TB) leukemia. In words: NCI-60 one-dose screen, 48 h (100 = growth as untreated, 0 = no growth, -100 = all killed). Conditions: 10 µM unless noted.
As for `COc1cc(/C=C(\C#N)C(=O)c2ccccc2)ccc1OCc1ccccc1`, the growth is 103%.
Turning to `O=C1/C(=C/c2ccccc2)CN(C(=O)C(Cl)Cl)C/C1=C\c1ccccc1`, the growth is -15.3% (active).
`CN1CCN(c2cc(F)c(NC3=C(Cl)C(=O)c4ncccc4C3=O)c(F)c2)CC1`: the growth was -26.4% (active).
Then `CN(C)c1ccc2cc(-c3cc4c(oc3=O)-c3ccccc3OC4O)c(=O)oc2c1` (stereo not given), with -66.5% (active); and `Cc1occc1-c1n[nH]c(=S)n1N1C(=O)CSC1=S`, with 99.2%.
The result for `O=C(Nc1ccc(Br)cc1)c1ccc(Cl)c(Cl)c1` reads 19.4%.
The result for `C=CCOc1ccc(Cl)cc1Cl` reads 20.5%.
With `CCOC(=O)c1cc2c(n(C)c1=O)-c1cnn(-c3ccc(OC)cc3)c1CC2`, the growth is 113%.
The result for `O=C(c1ccccc1)c1ccc(O)c2ncccc12` reads 19.8%; that for `Cc1cc(N2CCN(c3ccnc4cc(Cl)ccc34)CC2)nc(NC2CCCCC2)n1`, -54.1% (active); that for `CN(C)CCCN=c1cc2c(=O)n(CCCN(C)C)c(=O)c3c(NCCCN(C)C)cc4c(O)n(CCCN(C)C)c(=O)c1c4c3-2`, 61.2%.
For `O=C(Nc1ncc(Cc2ccccc2)s1)c1cc(-c2ccccc2)nc2ccccc12`, the growth was 99.2%.
For `COc1ccc(C(=O)/C=C/c2ccccc2)cc1S(N)(=O)=O`, the growth was 64.2%.
In the case of `COc1cc2c(c(O)c1Br)C(=O)c1c(O)cc(C[C@H](C)O)cc1[C@H]2[C@H]1c2cc(C[C@H](C)O)cc(O)c2C(=O)c2c1cc(OC)c(Br)c2O`, the growth is -28% (active).
For `CNCc1cccc2c1OCCOCCOCCC(C)S(=O)(=O)c1ccc(cc1)-c1cnc(N)c(n1)C(=O)N2` (stereo not given), the growth is -34.8% (active).
The result for `O=C(NCCCCCCCNC(=O)OCc1ccc2c(Cl)cc(Cl)c(O)c2n1)OCc1ccc2c(Cl)cc(Cl)c(O)c2n1` reads -45.9% (active); that for `CC1CCN(C(=O)OCc2nc3nc(Cl)nc(N4CCOCC4)c3[nH]2)CC1`, -43.5% (active); that for `COc1ccc2[nH]c(O)c(N=NC(=O)c3oc4ccccc4c3C)c2c1`, 53.9%.
For the compound `CCOC(=O)c1ccc(N(CCC(=O)O)C(C)=O)cc1`, the growth was 117%.
Then `CCOC(=O)C1=C(C)N2C(=NC3=C(CCC/C3=C\c3ccc(Cl)cc3)C2c2ccc(Cl)cc2)S1` (stereo not given), with -10.8% (active); and `O=C(Nc1ncc(Cc2ccccc2Cl)s1)c1cccs1`, with 58.5%; and `CCO/C=C1\SC(=S)N(c2cccc(O)c2)C1=O`, with 100%.
Then `O=C(/C(=C/c1ccc([N+](=O)[O-])cc1)SCc1ccccc1)c1ccc(Cl)cc1`, with 74.4%; and `O=C(Nc1ccc(Cl)cc1)Nc1ccc(Nc2nncc3ccccc23)cc1`, with 18.1%.
The result for `CC(C)OP(=O)(O)c1ncc(-c2ccc(C(F)(F)F)cc2)c(NC2CCCCCC2)n1` reads 44.4%; that for `Cc1ccc(O)c(N2C(=NCc3ccco3)NS(=O)(=O)c3cnccc32)c1`, 114%.
For `Cc1cc(N2CCN(CC(=O)Nc3ccc4c(ccn4C)c3)CC2)nc(N2CCCCCC2)n1`, the growth was 74.7%.
The result for `NC(CC(N)C(=O)O)C(=O)O` (stereo not given) reads 110%; that for `COc1cc2cc(Oc3ccc(NC(=O)Nc4cccc(C(F)(F)F)c4)cc3)c(C)nc2cc1OC`, -24.8% (active).
With `Cc1cc(N(CCOS(C)(=O)=O)CCOS(C)(=O)=O)ccc1C=Nc1ccc(-c2nc(Cc3ccccc3)sc2C)cc1`, the growth was 4.95% (active).
For the compound `c1ccc2c(NCCCN3CCN(CCCNc4c5ccccc5nc5ccccc45)CC3)c3ccccc3nc2c1`, the growth was -23.8% [100 µM] (active).
With `CN(C)c1ccc(N=C2C=CC(=O)C=C2)cc1`, the growth was 111%.
The result for `Nc1nc(-c2cccc3ccccc23)cc2ccccc12` reads -48.5% (active).
As for `COc1ccc(Cc2cnc(NC(=O)c3sc4ccccc4c3Cl)s2)cc1`, the growth is -50.3% (active).
Consider `COc1cc2c3c(n(C4CCNCC4)c(=O)c2cc1OC)-c1cc2c(cc1C3=O)OCO2`, for which the growth was -50.3% (active).
The result for `CC(CN1CCN(C)CC1)CN1c2ccccc2Sc2ccc(C(F)(F)F)cc21` (stereo not given) reads 40.4%; that for `Cn1cc(C(=O)NCCC(=N)N)cc1NC(=O)CN=C(N)N`, 102%; that for `CC(C)n1cc2c(N)ncnc2n1`, 101%.
As to `N=C(N)c1ccc(-c2ccc(-c3ccco3)o2)cc1F`, the growth is -17.1% (active).
Take `O=C1/C(=C/c2ccc(O)cc2)COc2ccc(O)cc21`: the growth is 96.2%.
